# Results taken from paper PMC4336329 (PLoS ONE, 2015).
# Out of some 310,000 compounds screened, about 14,000 (4.5%) showed an effect of 50% or more. The effect is printed as a negative number. The sample as a whole holds a higher share of strong results than the screen did.
# Molecular target: human ether-à-go-go-related gene (hERG) potassium channel (human, UniProt Q12809)
# Test: primary screen, population patch clamp on CHO cells stably expressing hERG; higher = less effect of the substance
# 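Further: peak tail current of the secondary pulse compared with the same well before compound.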
# Sequence of human ether-à-go-go-related gene (hERG) potassium channel (Q12809 whole entry, looked up): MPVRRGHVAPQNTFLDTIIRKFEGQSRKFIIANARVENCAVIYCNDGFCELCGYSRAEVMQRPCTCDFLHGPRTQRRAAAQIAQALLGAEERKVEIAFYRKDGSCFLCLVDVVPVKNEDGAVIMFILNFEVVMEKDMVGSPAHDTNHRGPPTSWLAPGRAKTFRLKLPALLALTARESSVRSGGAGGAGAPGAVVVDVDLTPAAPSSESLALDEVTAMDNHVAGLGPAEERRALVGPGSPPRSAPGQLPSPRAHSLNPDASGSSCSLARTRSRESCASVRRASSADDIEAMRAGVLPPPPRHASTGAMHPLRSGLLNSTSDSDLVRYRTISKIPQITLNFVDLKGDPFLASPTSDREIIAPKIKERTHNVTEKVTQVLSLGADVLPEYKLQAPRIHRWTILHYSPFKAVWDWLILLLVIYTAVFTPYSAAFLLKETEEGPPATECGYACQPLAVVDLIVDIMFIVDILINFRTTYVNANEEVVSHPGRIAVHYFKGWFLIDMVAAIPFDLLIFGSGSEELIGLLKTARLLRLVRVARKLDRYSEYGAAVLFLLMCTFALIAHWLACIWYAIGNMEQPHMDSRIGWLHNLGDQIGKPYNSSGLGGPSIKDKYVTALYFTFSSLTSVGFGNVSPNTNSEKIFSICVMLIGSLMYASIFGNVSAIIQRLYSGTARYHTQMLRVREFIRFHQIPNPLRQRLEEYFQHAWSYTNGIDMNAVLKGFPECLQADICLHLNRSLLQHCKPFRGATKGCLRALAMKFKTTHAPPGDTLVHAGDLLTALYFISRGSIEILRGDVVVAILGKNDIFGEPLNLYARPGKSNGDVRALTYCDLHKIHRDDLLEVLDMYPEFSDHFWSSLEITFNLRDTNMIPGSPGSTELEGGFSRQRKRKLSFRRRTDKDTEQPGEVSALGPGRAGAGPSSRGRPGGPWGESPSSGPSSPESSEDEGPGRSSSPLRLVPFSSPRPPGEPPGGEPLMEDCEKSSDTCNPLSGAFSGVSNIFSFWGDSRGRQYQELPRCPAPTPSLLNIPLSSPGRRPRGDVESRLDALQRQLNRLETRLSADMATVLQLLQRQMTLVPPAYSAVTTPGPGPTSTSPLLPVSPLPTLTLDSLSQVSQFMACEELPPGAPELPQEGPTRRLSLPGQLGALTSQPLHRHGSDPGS
row,Structure (SMILES),"hERG current change (%, negative = inhibition) at 10uM"
1,Cc1ccc(N2CCN(C3=NC(=O)/C(=C\c4cn[nH]c4-c4ccccc4)S3)CC2)cc1,2.07%
2,CC1CCCCN1CCNc1nc(=S)[nH]c2ccccc12 (stereo not shown),-67.5%
3,CC(=O)N1CCN(C(=O)COc2ccc3oc4c(c3c2)CCCC4)CC1,-25.4%
4,Cc1cccc(-n2c(O)c(C=NCc3ccccn3)c3ccccc3c2=O)c1,-60.9%
5,COC(=O)c1cc(C(=O)NNC(=O)c2ccc3c(c2)OCO3)cc([N+](=O)[O-])c1,-7.98%
6,CCOC(=O)c1cc2occc2n1CC(=O)Nc1ccc(OC)cc1OC,-15%
7,CCOC(=O)c1c(C)nc(C)c(C(=O)OCC)c1-c1ccc(Br)cc1,-29.7%
8,COc1cccc(CN2CCC(n3nccc3NC(=O)C3CC3)CC2)c1,-44.7%
9,COc1ccc(C)cc1C(=O)CCC(=O)NCCc1ccc(S(N)(=O)=O)cc1,19.6%
10,Cn1c(-c2ccsc2)c(-c2cccs2)c2cc(-c3ccc4cc[nH]c4c3)ccc21,12.1%
11,CC(Nc1nc(N2CCCC2)nc2ccccc12)c1ccccc1 (stereo not shown),-79.2%
12,CC(C)CC(C(=O)N1CCc2ccccc2C1)N1C(=O)c2ccccc2C1=O (stereo not shown),-50.3%
13,O=C(CN1C(=O)C2C3c4ccccc4C(c4ccccc43)C2C1=O)Nc1cccc(C(=O)O)c1 (stereo not shown),-10.3%
14,COc1ccc(C2SCC(C(=O)NCc3ccc(F)cc3)N2C(C)=O)cc1 (stereo not shown),-20.2%
15,NS(=O)(=O)c1ccc(CCNC(=O)Nc2ccc(Cl)c(Cl)c2)cc1,15.3%
16,O=C(NCCN1C(=O)S/C(=C\c2ccc(F)cc2)C1=O)c1cccc(S(=O)(=O)N2CCOCC2)c1,-3.04%
17,CCc1nc(N[C@@H](Cc2c[nH]c3ccccc23)C(=O)O)c2oc3ccccc3c2n1,8.39%
18,Cc1cc(-c2ccc(C)c(S(=O)(=O)NCCCN(Cc3ccccc3)C(C)C)c2)on1,-36.9%
19,Cc1ccc(C(=O)N/C(=C/c2ccccc2)C(=O)NCc2ccncc2)cc1,-65.2%
20,O=C(Nc1ccc(Cc2ccncc2)cc1)c1cccc([N+](=O)[O-])c1,13.6%
21,Cc1ccccc1/C=N\NC(=O)c1ccc(Cn2cccn2)o1,4.98%
22,O=C(c1ccccn1)C1CCCN(Cc2nc(Cc3cccc(F)c3)no2)C1 (stereo not shown),-5.63%

row,Structure (SMILES),"hERG current change (%, negative = inhibition) at 10uM"
1,CSc1cccc(CN2CCC(CO)(Cc3ccccc3)CC2)c1,-44.8%
2,O=[N+]([O-])c1cccc(S(=O)(=O)N2CCN(c3ccccn3)CC2)c1,4.57%
3,CCOC(=O)c1c2c3c(cccc3[nH]c1=O)C(=O)c1ccccc1-2,17.6%
4,CS(=O)(=O)N(C(=O)NC(=O)NC1CCS(=O)(=O)C1)C1CCCCC1 (stereo not shown),4.13%
5,CCCn1c(SCC(=O)Nc2ccccc2N2CCCCC2)nc2c1c(=O)n(C)c(=O)n2C,-29.9%
6,O=C(CCn1c(=O)oc2ccccc21)NCCN1CCOCC1,-2.83%
7,Cc1ccc(NC(=O)c2cc(S(=O)(=O)N3CCOCC3)cs2)cc1,-8.31%
8,CC1CCN(CC(O)COc2ccc(OCC(O)CN3CCC(C)CC3)cc2)CC1 (stereo not shown),3.84%
9,Cc1cc(=O)oc2cc(OCC(=O)OCC(=O)NC3CC3)ccc12,16.4%
10,COc1ccc(CCNC(=O)c2cc(-c3ccncc3)nc3c(Cl)cccc23)cc1OC,-66.9%
11,COCCn1c(SCC(=O)Nc2ccc(F)cc2F)nc2c([nH]c3ccccc32)c1=O,8.08%
12,CCOC(=O)C1(CCOc2ccccc2)CCN(Cc2ccc(O)c(OC)c2)CC1,-75.4%
13,O=c1[nH]c2ccc(S(=O)(=O)N3CCN(C4CCCCC4)CC3)cc2[nH]c1=O,0.776%
14,CSc1ccccc1NC(=O)CN1CCCCC1C (stereo not shown),0.324%
15,COc1cccc(O)c1CN1CCCC(C(=O)c2cccc(C(F)(F)F)c2)C1 (stereo not shown),-57.5%
16,Cc1ccccc1-c1cc(C(=O)N2CCCC2)c2ccccc2n1,-47.9%
17,Cc1ccc(OCCCCn2ccnc2)c([N+](=O)[O-])c1,-51.5%
18,CN(C)C(=O)c1cc(Cl)ccc1Sc1cc(Cl)ccc1Cl,-6.03%
19,Cc1ccc(NC2=C(Cl)C(=O)OC2OC(=O)c2ccco2)cc1 (stereo not shown),-42.2%
20,COc1ccc(-c2noc(CN3CCC(Cc4ccccc4)CC3)n2)cc1,-8.3%
21,CCOc1ccc(N(CC(=O)NC2CCCCC2)C(=O)CCC(=O)Nc2nc(C)cs2)cc1,-50.6%
